# According to PubChem BioAssay AID624126 (The Scripps Research Institute Molecular Screening Center, 2012):
# The campaign covered roughly 360,000 compounds. About 1,400 (0.39%) were called active. The full list was thinned out, with actives kept by preference. A number with no mark means an inactive call.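 The calls were made as follows: active = activation above its plate's cutoff, the mean activation of sample wells plus 3 SD; inactive = the rest.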
# Biological target: Muscarinic acetylcholine receptor M4 (Homo sapiens) (UniProt P08173)
# Test: CHRM4 PAMs potentiating acetylcholine calcium signal – CHO-K1 cells, Fluo-8 calcium fluorescence, primary screen (AID 624126)
# Conditions: CHO-K1 hM4/Gqi5, Fluo-8 calcium fluorescence, ACh EC20; at 3 µM; active compounds read high; 0% = ACh EC20, 100% = maximal ACh
# Sequence of Muscarinic acetylcholine receptor M4 (Homo sapiens) (P08173 whole entry, looked up): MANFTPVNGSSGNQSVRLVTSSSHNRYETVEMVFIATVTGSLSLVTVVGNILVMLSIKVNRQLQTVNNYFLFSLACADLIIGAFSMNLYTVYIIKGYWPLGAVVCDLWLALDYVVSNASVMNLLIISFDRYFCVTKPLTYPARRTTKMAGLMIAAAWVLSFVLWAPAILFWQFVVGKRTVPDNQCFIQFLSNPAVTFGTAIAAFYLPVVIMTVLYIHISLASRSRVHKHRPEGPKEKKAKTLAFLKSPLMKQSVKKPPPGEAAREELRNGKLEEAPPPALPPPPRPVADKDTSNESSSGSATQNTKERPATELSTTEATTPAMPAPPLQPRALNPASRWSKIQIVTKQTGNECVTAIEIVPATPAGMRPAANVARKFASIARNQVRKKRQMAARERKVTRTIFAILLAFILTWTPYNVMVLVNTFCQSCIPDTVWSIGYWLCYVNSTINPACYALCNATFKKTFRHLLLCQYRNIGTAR
row,SMILES,activation
1,O=C(OCC(=O)N(CCc1ccccc1)Cc1ccccc1)c1ccccc1[N+](=O)[O-],-11%
2,Cc1cc(NC(=O)C(C)SCC(=O)Nc2cccc(S(=O)(=O)N3CCCCCC3)c2)no1 (centres undefined),-6.44%
3,O=C(CN1C(=O)S/C(=C\c2ccccc2F)C1=O)NCCCn1ccnc1,17.2% (active)
4,Cc1cccc(-n2c(SCC(N)=O)nc3c(c2=O)C2(CCCCC2)Cc2ccccc2-3)c1,-5.47%
5,Cc1ccccc1C(=O)NNC(=O)CN1C(=O)c2ccccc2C1=O,9.49%
6,CCn1c(SCC(=O)NC2CC2)nnc1-c1ccccn1,-4.53%
7,O=C(NC1CCCC1)C(c1ccc(N2CCOCC2)cc1)N(C(=O)c1ccco1)c1ccccc1F (centres undefined),-4.93%
8,COc1ccc(C(=O)C2CCCN(C(=O)c3ccc(OC)o3)C2)c(C)c1 (centres undefined),-1.21%
9,Cc1ccc(Cn2c(=N)c(S(=O)(=O)c3ccc(C)cc3)cc3c(=O)n4ccccc4nc32)cc1,3.3%
10,CN(C)C(=O)N1CCNCC1,4.12%
11,O=C1c2cccc3cccc(c23)C(=O)N1c1cccc(O)c1,-10.1%
12,COc1cc(CCC(=O)OCC(=O)Nc2cccc(S(N)(=O)=O)c2)cc(OC)c1OC,1.58%
13,CCCCCCn1cc(C(=O)O)c(=O)c2cc(F)c(N3CCCCC3)cc21,-1.05%
14,CCOC(=O)c1cc(C(C)C)sc1NC(=O)COC(=O)c1nccnc1N,17%
15,CC1(C(=O)NCc2ccc3c(c2)OCO3)CCN1C(=O)Cc1cccs1 (centres undefined),3.27%
16,COc1cc(C(=O)N2CCN(C3CCC(C)CC3)CC2)cc(OC)c1OC (centres undefined),-7.26%
17,Cc1sc2ncnc(N3CCC(C(=O)NNC(=O)c4ccc(F)cc4)CC3)c2c1C,-3.74%
18,O=C(Nc1ccccc1-c1ccccc1)c1ccccc1[N+](=O)[O-],-0.05%
19,COc1ccc(-c2oc3ncn(Cc4ccco4)c(=N)c3c2-c2ccc(OC)cc2)cc1,-6.61%
20,Cc1nc2sc(C(c3ccco3)N3CCOCC3)c(O)n2n1 (centres undefined),31.4% (active)
21,O=C(NCc1ccccc1Cl)C(=O)NCC1CCCN1S(=O)(=O)c1cccs1 (centres undefined),-2.08%
22,COc1ccc(N2CC(C(=O)N[C@@H](C)C(=O)N3CCCCC3)CC2=O)cc1 (some centres undefined),-1.42%
23,CCn1c(SCC(=O)Nc2cc(C)ccc2C)nnc1-c1cnccn1,35.7% (active)

row,SMILES,activation
1,CCC/C(C)=N\Nc1nc2c(c(=O)n(C)c(=O)n2C)n1C,-1.33%
2,O=C(Nc1ccc(F)cc1)C1CCCN(S(=O)(=O)c2ccc(-n3cnnn3)cc2)C1 (centres undefined),8%
3,O=C1c2ccccc2NC(c2ccccn2)N1NS(=O)(=O)c1ccccc1 (centres undefined),16.5%
4,COc1ccccc1-n1c(=S)[nH]c2c(sc(=S)n2-c2ccc(C)cc2C)c1=O,2.71%
5,COc1ccc2c(-c3ccccc3)cc(SCC(=O)N(C)C3CCS(=O)(=O)C3)nc2c1 (centres undefined),-1.12%
6,Cc1ccc(C(=O)NCC(=O)NCc2cc(=O)n(C)c(=O)n2C)cc1,-0.97%
7,CC1=NN(C(=O)CCc2ccccc2O)C(O)(C(F)(F)F)C1 (centres undefined),5.29%
8,Cc1cc(C)c(S(=O)(=O)Nc2c(C)n(C)n(-c3ccccc3)c2=O)cc1[N+](=O)[O-],-0.44%
9,COCCNc1ncnc2c1ncn2[C@H]1CN(CCN2CCOCC2)C[C@@H](CO)O1,-3.76%
10,COC(=O)c1scc(S(=O)(=O)C(C)(C)C)c1-n1cccc1,-11.5%
11,COCCn1nnnc1C(c1cc2ccc(OC)cc2[nH]c1=O)N1CCc2ccccc2C1 (centres undefined),-1.22%
12,COC(=O)c1ccc(OC(=O)c2nn(C)cc2Cl)c(OC)c1,22% (active)
13,CN(CC(=O)NCCc1ccc(F)cc1)CC(=O)Nc1ccc(F)c(F)c1F,21.1% (active)
14,NS(=O)(=O)c1cccnc1Nc1cccc(Cl)c1,24.9% (active)
15,O=C1OCC2=C1C(c1ccccc1)CC(=O)N2c1cccc(F)c1 (centres undefined),11.7%
16,O=C(NCCCn1ccnc1)/C(=C\c1ccccc1F)NC(=O)c1ccccc1,-3.09%
17,Cc1ccc(-n2ncc3c(Nc4cccc(C(=O)O)c4)ncnc32)cc1,29.6% (active)
18,Cc1ccc(NC(=O)c2cnc(SCC(=O)NCC3CCCO3)n(C)c2=O)cc1 (centres undefined),21.4%
19,CN(CC(=O)Nc1c(Cl)cccc1Cl)C(=O)c1ccncc1,0.17%
20,CC(Oc1ccccc1)C(=O)Nc1c2c(nn1-c1ccccc1)CS(=O)C2 (centres undefined),-0.93%
21,CCCn1nc(NS(=O)(=O)c2ccccc2)c2cc3cc(C)ccc3nc21,9.07%
22,CCc1ccccc1OCC(=O)Nc1nnc(C2CC2)s1,2.68%
23,O=C(COC(=O)c1ncc(Cl)c(Cl)c1Cl)NCc1ccccc1,16.7%

row,SMILES,activation
1,CCOc1cc(C(C(=O)NCC2CCCO2)N(C(=O)Cn2nnc3ccccc32)c2cccc(OC)c2)ccc1O (centres undefined),44.7% (active)
2,CN(C(=O)COC(=O)c1cc(-c2ccco2)nc2ccccc12)C1CCS(=O)(=O)C1 (centres undefined),-1.7%
3,Cc1ccc(-c2cc(C(=O)NCc3cn(C)nc3C)c3cc(Br)ccc3n2)cc1,-8.1%
4,N/C(=N\OC(=O)CCc1ccccc1)c1cccnc1,24.5% (active)
5,CCOC(=O)c1sc(NC(=O)CSc2n[nH]c(CC)n2)nc1C,-9.01%
6,Cc1cc(OC(C)C(=O)Nc2ccc(S(=O)(=O)Nc3onc(C)c3C)cc2)cc(C)c1Cl (centres undefined),-0.5%
7,COc1ccc(NC(=O)CCCC2CCCCC2)c(OC)c1,21.1% (active)
8,CCCc1cc(=O)[nH]c(SCC(=O)N2C(C)CCCC2C)n1 (centres undefined),2.48%
9,CC1CCN(C(=O)c2ccc3c(=O)n4c(nc3c2)CCCCC4)CC1,14.7% (active)
10,CCOc1ccc(NC(=O)[C@H](C)NC(=O)C2CC(=O)N(c3ccc(OC)cc3)C2)cc1 (some centres undefined),17.5% (active)
11,O=[N+]([O-])c1ccc(N2CCN(S(=O)(=O)c3ccc4ccccc4c3)CC2)cc1NCc1ccco1,14%
12,Cn1nnc(NC(=S)NC(=O)c2ccccc2)n1,22.4%
13,Cc1ccc(C(=O)C(C)OC(=O)Cc2n[nH]c(=O)c3ccccc23)cc1C (centres undefined),-4.11%
14,Cc1c(Cl)cccc1NC(=O)CCC(=O)N/N=C/c1ccco1,4.77%
15,CCOC(=O)CNC(=O)CSc1ccc2nnc(-c3cccnc3)n2n1,-1.25%
16,Cc1c(C=O)c2ccccn2c1C(=O)c1ccncc1,30.8% (active)
17,CC(NC(=O)COc1ccccc1)C(=O)NC1=NCCS1 (centres undefined),8.32%
18,CC(C)(C)CC(=O)Nc1nnc(SCC(=O)NCc2cccs2)s1,-0.98%
19,COC(=O)c1c(NC(=O)COC(=O)[C@@H](NS(=O)(=O)c2ccccc2)C(C)C)sc2c1CCC2,-4.52%
20,O=[N+]([O-])c1ccc2[nH]c3c(c2c1)CCCC3O (centres undefined),6.6%
21,Cc1cc(=O)oc2c(C(=O)c3ccccc3)c(OCC(N)=O)ccc12,-2.31%
22,O=C(CNC(=O)C12CC3CC(CC(C3)C1)C2)OCC(=O)N1CCCCC1,-2.08%
23,O=C(CSc1nnc(-c2c[nH]c3ccccc23)n1-c1ccc(F)cc1)NCc1ccco1,32.8% (active)

row,SMILES,activation
1,Cc1ccccc1NC(=O)CCOc1ccccc1,15.2% (active)
2,O=C(O)CCS(=O)(=O)c1ccc(-c2ccccc2)cc1,20.7% (active)
3,CCCc1cc(=O)[nH]c(SCC(=O)c2c(N)n(CC(C)C)c(=O)n(C)c2=O)n1,25.4% (active)
4,CCC(C)N(C(=O)CSc1ncnc2c1cnn2-c1ccccc1)C1CCS(=O)(=O)C1 (centres undefined),-4.86%
5,CN=C(NC#N)NCCSCc1nc[nH]c1C,-5.15%
6,Cn1cnc2c1c(=O)n(Cc1ccccc1C#N)c(=O)n2C,1.16%
7,Cc1cccc(OCCC(=O)Nc2ccccc2C(N)=O)c1,0.92%
8,COc1ccc(CCNC(=O)COC(=O)c2cc(=O)c3ccccc3o2)cc1,26.3% (active)
9,S=C(NCc1ccc(Cl)cc1)NC12CC3CC(CC(C3)C1)C2,-13.6%
10,COC(=O)c1cc(C(=O)OCC(=O)Nc2cc(C)on2)cc([N+](=O)[O-])c1,19.2%
11,COc1cc(CC(=O)N2CCC(n3nccc3NC(=O)C3CC3)CC2)cc(OC)c1OC,0.58%
12,Nc1nnc(C2CCCC2)s1,-4.96%
13,Cc1noc(C)c1NC(=O)N(C)C[C@@H]1Oc2cc(Br)ccc2S(=O)(=O)N([C@@H](C)CO)C[C@H]1C,3.07%
14,Cc1noc(NS(=O)(=O)c2ccc(NC(=O)c3oc4ccc(F)cc4c3C)cc2)c1C,-0.81%
15,CN(CCc1ccccc1)C(=O)c1cccc(NC(=O)Cc2cccc(NC(=O)C3CCCN(C(=O)C4CCC4)C3)c2)c1 (centres undefined),-5.03%
16,Cc1cc(NS(=O)(=O)c2ccc(NC(=O)c3cccc(OC(F)F)c3)cc2)nc(C)n1,3.12%
17,Cc1cc(=O)oc2c(C)c(OCC(=O)NCCN3CCOCC3)ccc12,-1.9%
18,CCCCc1ccc(NC(=S)N2CCCC(CO)C2)cc1 (centres undefined),0.72%
19,CN(Cc1ccccc1)C(=O)c1ccc(NC2=NC3CS(=O)(=O)CC3S2)cc1 (centres undefined),-4.53%
20,O=C(CN1CCSCC1)N/N=C/c1ccc(F)cc1F,4.64%
